# Measurements from PubChem BioAssay (NCI).
# About 83,000 compounds went through this panel and 20% of them were active in at least one assay; those are over-represented in the sample as a whole.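 The test compound was applied at a single concentration to cells in 96-well plates for 48 hours, and percent growth was recorded.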 Unmarked numbers belong to inactive results. Active and inactive are the calls of the source. Rule for the calls: active = growth percent below 10; inactive = the rest.
# Assays:
# Experiment in all cases: NCI-60 one-dose screen, 48 h (100 = growth as untreated, 0 = no growth, -100 = all killed)
# Conditions in all cases: 10 µM unless noted
# NCI-H23 lung = system: NCI-H23 lung
# NCI-H226 lung = system: NCI-H226 lung
# NCI-H322M lung = system: NCI-H322M lung
# HOP-62 NSCLC = system: HOP-62 NSCLC
# NCI-H460 lung = system: NCI-H460 lung
# HOP-92 NSCLC = system: HOP-92 NSCLC
# NCI-H522 lung = system: NCI-H522 lung
# A549/ATCC NSCLC = system: A549/ATCC NSCLC
# 786-0 renal = system: 786-0 renal
# COLO 205 colon = system: COLO 205 colon
# DU-145 prostate = system: DU-145 prostate
# K-562 leukemia = system: K-562 leukemia
# MALME-3M melanoma = system: MALME-3M melanoma
# MDA-MB-231 breast = system: MDA-MB-231 breast
# RXF 393 renal = system: RXF 393 renal
# SF-268 CNS = system: SF-268 CNS
# SF-295 CNS = system: SF-295 CNS
# SF-539 CNS = system: SF-539 CNS
# UACC-257 melanoma = system: UACC-257 melanoma
SMILES,growth (NCI-H23 lung),growth (NCI-H226 lung),growth (NCI-H322M lung),growth (HOP-62 NSCLC),growth (NCI-H460 lung),growth (HOP-92 NSCLC),growth (NCI-H522 lung),growth (A549/ATCC NSCLC),growth (786-0 renal),growth (COLO 205 colon),growth (DU-145 prostate),growth (K-562 leukemia),growth (MALME-3M melanoma),growth (MDA-MB-231 breast),growth (RXF 393 renal),growth (SF-268 CNS),growth (SF-295 CNS),growth (SF-539 CNS),growth (UACC-257 melanoma)
CCCCCCCCCCCCCCCCCC1=NCCN1C(=O)OCCO,76.9%,78.5%,51.1%,52.6%,7.14% (active),56.5%,11.1%,-72.4% (active),87.2%,-72.9% (active),-3.11% (active),1.39% (active),94%,-25.6% (active),49.8%,31.4%,23.3%,-25.7% (active),62.9%
COc1ccc(-c2cc(-c3ccc(Nc4nc(Nc5ccccc5)nc(Nc5ccc(Cl)cc5)n4)cc3)nc(N)n2)cc1,56.6%,81.2%,83.3%,57.2%,61.6%,37.6%,76.3%,79.5%,51.5%,68.4%,100%,23.7%,79.2%,49%,75.6%,75.8%,64.1%,76.9%,77.1%
Nc1c(C(=O)c2ccc(Cl)s2)sc2nc3c(cc12)CCCC3,91.5%,96.6%,103%,97.3%,98.6%,82.5%,83.1%,100%,106%,110%,110%,101%,100%,108%,113%,104%,102%,96.8%,105%
O=C1CC(c2ccc3c(c2)OCO3)Nc2cc3c(cc21)OCO3 (stereo not given),44.5%,64.5%,57.5%,29.7%,5.95% (active),29.2%,-9.02% (active),10.1%,30.8%,-27.1% (active),15.3%,10.2%,75.2%,24.7%,-11.2% (active),44%,7.59% (active),6.5% (active),39.6%
COc1cc(C2CC(c3ccc(Nc4nc(Nc5ccc(F)cc5)nc(Nc5ccc(Cl)cc5)n4)cc3)=NN2C(C)=O)cc(OC)c1OC (stereo not given),68.8%,67.9%,84.8%,72.3%,77.9%,51.8%,73.8%,50.8%,87.2%,58%,110%,44.2%,67.9%,77.8%,71.5%,90.4%,339%,84.6%,122%
COc1ccc(NC(=O)C(=O)c2c[nH]c3ccc(F)cc23)cc1,97.8%,101%,73%,103%,90.7%,99.2%,85.1%,78.7%,56.1%,104%,88.9%,90.6%,115%,95.5%,103%,94.7%,102%,108%,101%
Clc1ccc(-c2cn(-c3ccccc3)c(-c3ccccc3)n2)cc1,85.2%,80.9%,95.9%,76.9%,104%,68.7%,55.2%,71.3%,81.3%,107%,93.9%,18.4%,111%,98.9%,132%,96.9%,98.8%,102%,173%
NS(=O)(=O)c1cnccc1-n1ccc(=O)c(S(N)(=O)=O)c1,91.4%,84.1%,94.2%,85.6%,109%,80.9%,9.19% (active),33.9%,97.5%,94.4%,106%,84.1%,50.1%,94%,139%,101%,59.1%,97.8%,115%
O=c1[nH]c(=O)n(C2CC(O)C(CO)O2)cc1CO (stereo not given),41.6%,98.2%,102%,32.8%,65.9%,105%,101%,86.5%,-18.5% (active),120%,111%,82.3%,90.1%,102%,99.5%,99.8%,110%,95.7%,103%
C=C1C(=O)O[C@H]2[C@H]1CC/C(COC(=O)/C=C\C(=O)NCc1ccc(Cn3c(=O)sn(-c4ccc(C#N)cc4)c3=O)cc1)=C\CC[C@@]1(C)O[C@@H]21,-80.4% (active),-69.5% (active),-46.6% (active),-37.3% (active),-68.7% (active),-65.8% (active),-47.5% (active),-21.4% (active),-75.8% (active),-55.4% (active),-94.4% (active),-8.61% (active),-95% (active),-86% (active),–,-75.2% (active),56.4%,-99.3% (active),-68.2% (active)
O=C1c2cccc3c(-c4ccc(-c5nc6c7ccccc7c7ccccc7c6[nH]5)cc4)ccc(c23)C(=O)N1CCN1CCNCC1,83.3%,94.9%,75.3%,62.1%,41.2%,86.2%,91.8%,70.7%,52.4%,61.9%,42.5%,-10.2% (active),85.4%,63.3%,–,104%,101%,73.8%,108%
CO[C@H]1/C=C/O[C@@]2(C)Oc3c(C)c(O)c4c(c3C2=O)C(=O)C(/C=N/N(c2ccccc2)c2ccccc2)=C(NC(=O)/C(C)=C\C=C\[C@H](C)[C@H](O)[C@@H](C)[C@@H](O)[C@@H](C)[C@H](OC(C)=O)[C@@H]1C)C4=O,5.83% (active),18.4%,22.2%,-76.7% (active),-50.7% (active),-48.6% (active),-24% (active),3.7% (active),3.91% (active),-60.3% (active),12.9%,7.47% (active),-43.9% (active),-40.1% (active),-61.9% (active),14.9%,-72.3% (active),-69.8% (active),-22.5% (active)
Cc1nc(-c2ccccc2)cc2c(O)c(C(=O)N/N=C/c3ccc(N(C)C)cc3)[nH]c(=O)c12,78.1%,107%,90.5%,77.3%,94.9%,32%,72.7%,40.5%,79.2%,109%,75.1%,62.6%,98.2%,71.7%,–,81.7%,94.1%,69.7%,106%
NC(=O)CC1(O)C=C(Br)C(=O)C(Br)=C1,57.3%,-57.6% (active),113%,108%,104%,-50.9% (active),-49.7% (active),112%,70.8%,-66.1% (active),105%,-29.6% (active),-34.3% (active),113%,-32.6% (active),89.3%,115%,96.1%,80.9%
CCC(O)(C(c1ccccc1)c1ccccn1)C(c1ccccc1)c1ccccn1 (stereo not given),110%,104%,98.6%,106%,110%,109%,102%,104%,105%,105%,103%,101%,94.4%,120%,118%,95.3%,122%,92.1%,112%
CCN(CC)CCOc1ccc(/C(=C(\C)c2ccc(OC)c(F)c2)c2ccc(Cl)cc2)cc1,80.8%,102%,85.1%,78.5%,61.1%,82%,86.1%,59.7%,68.2%,42.2%,84%,19%,55.9%,87.6%,–,87.4%,61.6%,24.5%,68.4%
